The results in this text go back to PubChem BioAssay.

Active and inactive are the calls of the source.

Experiment [1] can be described thus: small molecules captured by biotinylated probe aFSTL3 – biochemical, small-molecule microarray, fluorescence 635/667, stem cell growth factor project, primary screen (AID 1064).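 Note: measures binding of the biotinylated anti-FSTL3 antibody to printed compounds.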 Conditions: higher = more signal.
Experiment [2] can be described thus: binders from COS7 lysate, DM2A8 probe, primary screen, torsin A project, cell lysate, small-molecule microarray, fluorescence 635/667 (AID 1065). Conditions: higher = more signal, COS7 lysate expressing mutant human TOR1A.
A short description of experiment [3]: small molecules captured by biotinylated probe aFGF2 – biochemical, small-molecule microarray, fluorescence 635/667, stem cell growth factor project, primary screen (AID 1067).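 Note: measures binding of biotinylated aFGF2 protein to printed compounds on slides; z-score merges feature fluorescence and signal-to-noise across triplicate slides.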 Conditions: higher = more signal.
The nature of experiment [4]: small molecules captured by biotinylated probe aFGF10 – biochemical, small-molecule microarray, fluorescence 635/667, stem cell growth factor project, primary screen (AID 1071).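 Note: score merges 667 nm spot intensity and signal to noise from triplicate slides.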 To be noted: higher = more signal.
Experiment [5] concerns the target Neurogenic locus notch homolog protein 2 (Homo sapiens) (UniProt Q04721). The experiment can be described thus: small molecules binding Notch2 protein – biochemical, small-molecule microarray, 635 nm fluorescence, stem cell growth factors, primary screen (AID 1073). To be noted: higher = more signal.
For experiment [6], the target named is Pro-neuregulin-1, membrane-bound isoform (Homo sapiens) (UniProt Q02297). The experiment can be described thus: small molecules binding neuregulin-1 protein – biochemical, small-molecule microarray, fluorescence 635/667, psychiatric disease protein project, primary screen (AID 1075).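 Note: score combines 667 nm spot fluorescence with signal to noise.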 To be noted: NRG1 binding, 635 nm fluorescence, higher = more signal.
Pro-neuregulin-1, membrane-bound isoform (Homo sapiens), sequence (Q02297 whole entry, looked up, the tested form may be a part, canonical isoform): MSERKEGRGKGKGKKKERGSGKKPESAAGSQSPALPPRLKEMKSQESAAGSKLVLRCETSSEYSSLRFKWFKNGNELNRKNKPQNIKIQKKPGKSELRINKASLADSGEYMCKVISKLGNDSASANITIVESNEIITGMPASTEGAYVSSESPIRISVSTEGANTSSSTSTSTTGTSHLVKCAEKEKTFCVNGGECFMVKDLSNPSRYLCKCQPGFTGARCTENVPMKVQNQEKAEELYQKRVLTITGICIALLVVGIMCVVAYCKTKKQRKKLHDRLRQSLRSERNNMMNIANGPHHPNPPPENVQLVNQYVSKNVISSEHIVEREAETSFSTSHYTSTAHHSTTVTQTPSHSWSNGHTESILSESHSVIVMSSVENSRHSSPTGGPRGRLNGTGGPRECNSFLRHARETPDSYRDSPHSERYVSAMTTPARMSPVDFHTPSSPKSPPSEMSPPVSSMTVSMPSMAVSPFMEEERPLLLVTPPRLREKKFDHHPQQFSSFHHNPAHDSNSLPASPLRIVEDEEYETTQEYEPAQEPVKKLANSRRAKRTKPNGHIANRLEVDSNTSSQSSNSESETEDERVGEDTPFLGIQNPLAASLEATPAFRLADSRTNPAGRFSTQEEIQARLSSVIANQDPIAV
For experiment [7], the system named is Neuregulin-1 EGF-like domain. In words: small molecules binding NRG1 EGF domain – biochemical, small-molecule microarray, 635 nm fluorescence, primary screen (AID 1081).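 Note: binding of the protein to compounds printed on small-molecule microarray slides.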 Conditions: higher = more signal.
The nature of experiment [8]: FRG1 expression reporter modulators in myotubes – cell-based, C2C12 myotubes, firefly/Renilla luciferase, luminescence, FRG1 inhibition for FSHD, primary screen (AID 1084). Conditions: FRG1 promoter luciferase, higher = more signal, called active from +8 up or from −8 down.
The nature of experiment [9]: small molecules captured by biotinylated probe aFST – biochemical, small-molecule microarray, fluorescence 635/667, stem cell growth factor project, primary screen (AID 1086).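 Note: score merges 667 nm fluorescence with signal-to-noise of each printed compound spot.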 To be noted: higher = more signal.
Experiment [10] in a line: binders of probe aHhip on microarray, primary screen, stem cell growth factor project, biochemical, small-molecule microarray, fluorescence 635/667 (AID 1087).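 Note: score merges spot fluorescence at 667nm with spot signal to noise ratio.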 Conditions: higher = more signal.
Experiment [11] relates to PRMT1 (protein arginine N-methyltransferase 1). The experiment can be described thus: small molecules binding arginine methyltransferase PRMT1 – biochemical, small-molecule microarray, 635 nm fluorescence, primary screen (AID 1088).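 Note: binding of Prmt1 protein to compounds spotted on small-molecule microarray slides.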 To be noted: higher = more signal.
Experiment [12] can be described thus: growth effects on S. cerevisiae YJM789 – YJM789 clinical isolate, OD600, 24 h, basal, primary screen (AID 1089).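 Note: growth of clinical yeast isolate S. cerevisiae YJM 789 seeded 1000 cells per well; test concentration not given here.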 Conditions: higher = more signal, called active from +8 up or from −8 down.
Experiment [13] in a line: S. pombe growth modifiers, basal conditions – strain 972, OD600, 24 h, no modulator, primary screen (AID 1090).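 Note: basal condition with compound alone and no growth modifier present; test concentration not given here.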 To be noted: S. pombe 972 growth, higher = more signal, called active from +8 up or from −8 down.
A short description of experiment [14]: budding yeast growth modifiers under rapamycin – strain BY4716, OD600, 96 h, primary screen (AID 1091). Note: test concentration not given here. To be noted: S. cerevisiae BY4716 + rapamycin, higher = more signal, called active from +8 up or from −8 down.
For experiment [15], the target named is Torsin-1A-interacting protein 2 (Homo sapiens) (UniProt Q8NFQ8). In words: small molecules binding lysate-expressed LULL1 – cell lysate, human LULL1 lysate, 635/667 nm fluorescence, primary screen (AID 1092).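 Note: probe is lysate of COS7 cells overexpressing human LULL1; score merges per-feature 667 nm fluorescence with signal-to-noise.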 Conditions: small-molecule microarray, hLULL1 lysate binding, 635 nm fluorescence; higher = more signal.
Torsin-1A-interacting protein 2 (Homo sapiens), sequence (Q8NFQ8 whole entry, looked up): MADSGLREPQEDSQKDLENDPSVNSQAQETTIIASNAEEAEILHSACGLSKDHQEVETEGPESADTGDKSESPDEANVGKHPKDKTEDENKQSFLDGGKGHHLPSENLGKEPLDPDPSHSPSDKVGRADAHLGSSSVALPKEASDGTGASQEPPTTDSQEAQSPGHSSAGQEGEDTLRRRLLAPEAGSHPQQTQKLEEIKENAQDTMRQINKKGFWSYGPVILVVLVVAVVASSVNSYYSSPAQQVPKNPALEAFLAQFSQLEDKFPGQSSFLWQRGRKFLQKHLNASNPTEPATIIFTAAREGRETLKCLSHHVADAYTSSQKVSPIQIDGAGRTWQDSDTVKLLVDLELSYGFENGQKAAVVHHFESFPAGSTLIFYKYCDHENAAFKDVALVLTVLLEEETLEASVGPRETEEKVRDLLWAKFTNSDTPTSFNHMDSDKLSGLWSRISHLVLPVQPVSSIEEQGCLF
Experiment [16] can be described thus: optical density change of DRC41 E. coli – strain DRC41, OD650, 24 h, E. coli filamentation project, primary screen (AID 1093).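 Note: MC1000 strain lacking acrAB efflux and sulA so SOS filamentation is blocked; test concentration not given here.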 Conditions: E. coli DRC41 growth, higher = more signal, called active from +8 up or from −8 down.
Experiment [17] can be described thus: probe aLefty2 binding to arrayed compounds – biochemical, biotinylated probe, 635/667 nm fluorescence, primary screen (AID 1094).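 Note: score merges spot fluorescence near 667 nm with spot signal-to-noise ratio.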 Conditions: small-molecule microarray, higher = more signal.
Experiment [18] has as its system Noggin (protein binding on small-molecule microarray). In words: small molecules binding Noggin protein – biochemical, 635/667 nm fluorescence, primary screen (AID 1095).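 Note: score merges 667 nm feature fluorescence with signal to noise over triplicate slides.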 To be noted: 635 nm fluorescence, higher = more signal.
Experiment [19] deals with Neurogenic locus notch homolog protein 3 (Homo sapiens) (UniProt Q9UM47). The experiment can be described thus: small molecules binding NOTCH3 protein – biochemical, 635/667 nm fluorescence, primary screen (AID 1096). Conditions: small-molecule microarray, 635 nm fluorescence, higher = more signal.
Neurogenic locus notch homolog protein 3 (Homo sapiens), sequence (Q9UM47 whole entry, looked up): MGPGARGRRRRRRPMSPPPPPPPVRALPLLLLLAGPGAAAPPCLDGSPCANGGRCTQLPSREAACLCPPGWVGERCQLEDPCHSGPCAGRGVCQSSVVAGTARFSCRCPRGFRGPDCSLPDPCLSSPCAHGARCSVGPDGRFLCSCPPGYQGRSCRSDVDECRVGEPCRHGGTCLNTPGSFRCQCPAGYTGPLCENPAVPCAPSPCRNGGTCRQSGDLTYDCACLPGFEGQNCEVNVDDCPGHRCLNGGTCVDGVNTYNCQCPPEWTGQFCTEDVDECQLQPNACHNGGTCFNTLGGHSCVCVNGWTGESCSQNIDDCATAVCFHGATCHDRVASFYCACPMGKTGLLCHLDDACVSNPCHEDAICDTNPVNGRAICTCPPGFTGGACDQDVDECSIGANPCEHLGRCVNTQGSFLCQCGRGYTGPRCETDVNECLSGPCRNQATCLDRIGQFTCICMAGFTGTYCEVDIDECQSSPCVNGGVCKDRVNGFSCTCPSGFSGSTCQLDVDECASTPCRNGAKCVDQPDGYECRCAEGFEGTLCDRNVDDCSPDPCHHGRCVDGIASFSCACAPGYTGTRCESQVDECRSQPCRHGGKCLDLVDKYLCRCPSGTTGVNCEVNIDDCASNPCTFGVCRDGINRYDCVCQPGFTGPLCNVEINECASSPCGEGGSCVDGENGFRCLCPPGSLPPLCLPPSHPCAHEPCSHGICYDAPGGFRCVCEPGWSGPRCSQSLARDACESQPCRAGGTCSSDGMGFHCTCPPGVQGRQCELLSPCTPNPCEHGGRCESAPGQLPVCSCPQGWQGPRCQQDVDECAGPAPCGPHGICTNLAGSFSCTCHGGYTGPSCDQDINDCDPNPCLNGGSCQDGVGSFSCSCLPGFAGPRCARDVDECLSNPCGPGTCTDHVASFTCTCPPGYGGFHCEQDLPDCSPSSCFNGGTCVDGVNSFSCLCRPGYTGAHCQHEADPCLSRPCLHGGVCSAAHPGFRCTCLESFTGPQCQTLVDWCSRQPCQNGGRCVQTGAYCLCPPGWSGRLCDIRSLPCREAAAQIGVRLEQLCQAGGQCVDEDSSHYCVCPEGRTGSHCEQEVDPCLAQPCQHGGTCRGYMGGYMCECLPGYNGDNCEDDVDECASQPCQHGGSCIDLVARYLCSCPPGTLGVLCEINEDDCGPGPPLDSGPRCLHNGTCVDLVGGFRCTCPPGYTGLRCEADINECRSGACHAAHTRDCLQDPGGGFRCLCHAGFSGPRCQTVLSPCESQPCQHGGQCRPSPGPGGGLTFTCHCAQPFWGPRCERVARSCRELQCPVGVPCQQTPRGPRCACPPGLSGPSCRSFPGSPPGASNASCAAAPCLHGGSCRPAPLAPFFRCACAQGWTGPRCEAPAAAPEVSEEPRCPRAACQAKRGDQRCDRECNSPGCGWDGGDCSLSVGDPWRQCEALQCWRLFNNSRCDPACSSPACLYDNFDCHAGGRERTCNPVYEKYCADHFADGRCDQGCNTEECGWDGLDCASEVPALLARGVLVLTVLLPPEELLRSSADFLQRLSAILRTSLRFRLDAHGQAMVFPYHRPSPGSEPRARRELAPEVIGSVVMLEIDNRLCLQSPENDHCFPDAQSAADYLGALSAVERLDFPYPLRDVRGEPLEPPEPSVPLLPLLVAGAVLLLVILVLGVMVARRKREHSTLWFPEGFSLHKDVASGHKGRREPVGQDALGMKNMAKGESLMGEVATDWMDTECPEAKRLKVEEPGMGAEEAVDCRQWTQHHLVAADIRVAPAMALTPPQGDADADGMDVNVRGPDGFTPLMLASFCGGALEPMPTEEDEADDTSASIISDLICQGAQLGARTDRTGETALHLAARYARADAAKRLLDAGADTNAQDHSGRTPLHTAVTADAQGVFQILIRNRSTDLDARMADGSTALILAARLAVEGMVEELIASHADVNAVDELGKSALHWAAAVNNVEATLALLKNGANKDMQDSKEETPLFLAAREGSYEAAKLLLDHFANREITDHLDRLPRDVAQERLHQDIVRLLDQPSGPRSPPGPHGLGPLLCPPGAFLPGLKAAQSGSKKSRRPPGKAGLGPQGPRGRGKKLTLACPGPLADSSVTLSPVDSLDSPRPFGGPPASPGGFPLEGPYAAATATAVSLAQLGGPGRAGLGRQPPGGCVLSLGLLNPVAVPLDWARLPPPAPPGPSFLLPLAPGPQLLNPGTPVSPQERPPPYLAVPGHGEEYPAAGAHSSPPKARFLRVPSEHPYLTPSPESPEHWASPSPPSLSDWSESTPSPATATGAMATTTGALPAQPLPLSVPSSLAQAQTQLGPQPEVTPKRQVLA
A short description of experiment [20]: probe aEGFR binding to arrayed compounds – biochemical, biotinylated probe, 635/667 nm fluorescence, primary screen (AID 1097).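 Note: probe is a biotinylated anti-EGFR antibody binding compounds printed on slides; score combines fluorescence near 667 nm and signal to noise of each spot.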 To be noted: small-molecule microarray, higher = more signal.

Turning to `CCCC=C(CCC)[C@@H](NS(=O)(=O)c1cccs1)c1ccc(C(=O)OC)cc1`, the composite z-score was 0.002 in experiment [1]; -0.0193 in [2]; 0.0969 in experiment [3]; 0.646 in experiment [4]; 1.53 in [5]; 1.94 in [6]. Moreover, the composite z-score in [7] is 1.18; in experiment [9] it was 0.969; in [10], 0.398; in experiment [11] it was 0.946; in experiment [15], 3.43; in experiment [17], -0.0375. The composite z-score was -0.213 in experiment [18], 0.882 in experiment [19] and -0.11 in experiment [20]. Also, the z-score in [8] is -3.86 (inactive); in experiment [12], 0.212 (inactive); in [13], -1.19 (inactive); in experiment [14], 0.602 (inactive); in [16] it was -0.0839 (inactive).
For the molecule `CC(C)C[C@@H]1NC(=O)[C@@H]2C[C@H](C(=O)NCCCCCN)[C@H](c3cccc(OCCO)c3)N2C1=O`, the composite z-score is 0.235 in experiment [1]; -0.0087 in experiment [2]; 0.0465 in experiment [3]; 0.796 in experiment [4]; 0.128 in [5]; 1.4 in [6]. In addition, the composite z-score in [7] came out at 1.29; in experiment [9], 0.393; in experiment [10], 0.28; in experiment [11], 1.3; in [15] it was 2.73; in experiment [17], 0.215. Besides, the composite z-score was 0.359 in experiment [18], 0.244 in [19] and -0.0549 in experiment [20]. Besides, the z-score is -0.284 (inactive) in [8]; -4.39 (inactive) in experiment [12]; -0.894 (inactive) in experiment [13]; -1.13 (inactive) in [14]; 0.758 (inactive) in [16].
For `C[C@]1(C(=O)NC2CC2)c2ccccc2C(=O)N(Cc2cc(C(F)(F)F)cc(C(F)(F)F)c2)[C@H]1c1ccc(CO)cc1`, the composite z-score in [1] worked out at 0.098; in experiment [2], 0.14; in [3] it was 0.0458; in experiment [4], 0.31; in experiment [5] it was 1.26; in experiment [6], 0.354. Also, the composite z-score in experiment [7] is 1.26; in experiment [9], 0.603; in experiment [10] it was -0.0994; in experiment [11], 1.38; in experiment [15], 1.32; in experiment [17], 0.0868. Further, the composite z-score in experiment [18] was 0.829; in experiment [19], 0.967; in experiment [20], -0.0013. For the same molecule, the z-score in experiment [8] was -0.583 (inactive); in [12], 0.412 (inactive); in experiment [13], -1.05 (inactive); in [14] it was -0.0211 (inactive); in experiment [16], 1.08 (inactive).
